Records with an inconclusive call do not appear. Activity calls are given as the source filed them. Unless noted, calls follow the shape of the dose curve; as a rule, active = well fitted curve in the direction sought with a large enough effect; inconclusive = small, poorly fitted or top-dose-only effect, or another doubt; inactive = no such curve, though single readings can be large; an effect the other way counts as inactive or inconclusive.
Assays:
[1] = qHTS to identify inhibitors of the type 1 interferon - major histocompatibility complex class I in skeletal muscle: primary screen against the NCATS Mechanism Interrogation Plate v5.0 (MIPE) Libary (AID 1347411); also: nearly all actives have a fitted effect of over 65% in size; also: potency is read from the fitted curve at half-maximal effect;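 as to activity change, negative = inhibition: plate controls were vehicle for no effect and reference inhibitor for full effect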
Method in brief: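 Luminescence from HiBiT-tagged endogenous HLA-B*08:01 served as the MHC class I read-out. CRISPR-engineered C25cl48 human myoblasts received 4.0 ng/ml IFN-beta plus compound for 24 hrs, with an 11-point, 1:3 series topping at 46 uM final.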

[2] = Primary qHTS for inhibitors of nuclear receptor binding SET domain protein 2 (NSD2) in an isogenic RCH-ACV NSD2 p.E1099K mutant (9B) (AID 1645876); also: nearly all actives have a fitted effect of over 70% in size; also: potency is read from the fitted curve at half-maximal effect; as to activity change, negative = viability loss: % is scaled to controls: 0 for no effect and ±100 for the full control effect
[3] = Primary qHTS for inhibitors of nuclear receptor binding SET domain protein 2 (NSD2) in an RCH-ACV wild type WT cells (2C) (AID 1645877); also: nearly all actives have a fitted effect of over 70% in size; also: potency is read from the fitted curve at half-maximal effect; as to activity change, negative = cell killing: % is scaled to controls: 0 for no effect and ±100 for the full control effect
[4] = molecular target: Glutathione peroxidase 1 (Homo sapiens) (UniProt P07203); assay: Primary qHTS Assay for Inhibitors of Recombinant Selenoprotein Glutathione Peroxidase 1 (GPX1) (AID 1845191); also: nearly all actives have a fitted effect of over 65% in size; as to activity, negative = inhibition: % is scaled to controls: 0 for no effect and ±100 for the full control effect
Method in brief: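 Recombinant GPX1 (10 nM final) was preincubated with compound for 30 min at room temperature, then reacted with 1 mM GSH, 0.5 mM CHP, 0.5 mM NADPH and 100 nM glutathione reductase; NADPH fluorescence (340/450 nm) was read at 0 and 15 min.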

[5] = molecular target: Phospholipid hydroperoxide glutathione peroxidase GPX4 (Homo sapiens) (UniProt P36969); assay: Primary qHTS Assay for Inhibitors of Recombinant Selenoprotein Glutathione Peroxidase 4 (GPX4) (AID 1845192); details: outcome: dose series up to 50 µM unless noted; also: nearly all actives have a fitted effect of over 65% in size; as to activity change, negative = inhibition: series mostly up to about 50 µM; % is scaled to controls: 0 for no effect and ±100 for the full control effect
Method in brief: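 GR-coupled readout: 100 nM GR, 1 mM GSH, 0.5 mM NADPH; NADPH fluorescence (ex 340/em 450 nm) read at t=0 and after 15 min RT. GPX4 200 nM, preincubated 30 min with compound; substrate 0.5 mM CHP.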

[6] = qHTS drug screen for cell cycle checkpoint inhibitors in PARPi-resistant BRCA-mutant ovarian cancer cell lines. (AID 1963452; calls by dose curve; also: potency is read from the fitted curve at half-maximal effect); details: PEO1/OlaR viability, CellTiter-Glo luminescence, 96 h; for Z-AUC: stronger effect = lower value
Method in brief: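 PEO1, PEO4 and PEO1/OlaR ovarian cancer cells, 600 per well, exposed 96 h at 37C to a dilution series. Viability read by CellTiter-Glo luminescence, normalized to DMSO and empty wells; activity summarized as Z-AUC.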

[7] = measured here: PEO1 parental Z-AUC

Sequence of Glutathione peroxidase 1 (Homo sapiens) (P07203 whole entry, looked up): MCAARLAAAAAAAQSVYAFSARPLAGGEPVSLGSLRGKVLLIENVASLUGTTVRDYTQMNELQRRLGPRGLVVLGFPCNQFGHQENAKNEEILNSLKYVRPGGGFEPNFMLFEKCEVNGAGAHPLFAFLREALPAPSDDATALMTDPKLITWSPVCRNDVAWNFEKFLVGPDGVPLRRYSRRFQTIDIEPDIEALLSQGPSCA
Sequence of Phospholipid hydroperoxide glutathione peroxidase GPX4 (Homo sapiens) (P36969 whole entry, looked up): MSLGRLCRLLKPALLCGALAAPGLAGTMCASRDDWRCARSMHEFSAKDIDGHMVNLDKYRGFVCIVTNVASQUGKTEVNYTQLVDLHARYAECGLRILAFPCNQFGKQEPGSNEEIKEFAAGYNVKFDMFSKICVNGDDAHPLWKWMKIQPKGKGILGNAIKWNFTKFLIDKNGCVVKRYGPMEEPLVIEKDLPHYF

## O=C([O-])C[O-].[Pt+2]
[1]
  Potency: inactive
[2]
  Potency: inactive
[3]
  Potency: inactive
[4]
  Potency: inactive
[5]
  Potency: inactive
[6]
  Z-AUC: 1.62 (inactive)
[6]; [7]
  Z-AUC: 1.67
[6]; measured here: PEO4 Z-AUC
  Z-AUC: 1.5

## C/C(=N\NC(=S)N1CCC1)c1ccccn1
[1]
  Potency: inactive
[2]
  Potency: 10.5 nM (active)
[3]
  Potency: 9.3 nM (active)
[4]
  Potency: inactive
[5]
  Potency: inactive
[6]
  Z-AUC: -0.969 (inactive)
[6]; [7]
  Z-AUC: -1.12
[6]; measured here: PEO4 Z-AUC
  Z-AUC: -1.07

## O=C(/C=C/c1ccc(/C=C/C(=O)Nc2ccc(C3=NCCN3)cc2)cc1)Nc1ccc(C2=NCCN2)cc1
[1]
  activity change, negative = inhibition: -3.84% [at 5.1 µM] (inactive)
[2]
  activity change, negative = viability loss: -16.1% [at 4.96 µM] (inactive)
[3]
  activity change, negative = cell killing: -11% [at 4.96 µM] (inactive)
[4]
  activity, negative = inhibition: 2.37% [at 4.49 µM] (inactive)
[6]
  Z-AUC: 0.122 (inactive)
[6]; [7]
  Z-AUC: 0.179
[6]; measured here: PEO4 Z-AUC
  Z-AUC: 0.581

## C=C1C[C@H]2C=Nc3cc(OCCCOc4cc5c(cc4OC)C(=O)N4CC(=C)C[C@H]4C=N5)c(OC)cc3C(=O)N2C1
[1]
  Potency: inactive
[2]
  Potency: inactive
[3]
  Potency: inactive
[4]
  Potency: inactive
[6]
  Z-AUC: 1.4 (inactive)
[6]; [7]
  Z-AUC: 0.729
[6]; measured here: PEO4 Z-AUC
  Z-AUC: 0.852

## O=C(/C=C\n1cnc(-c2cc(C(F)(F)F)cc(C(F)(F)F)c2)n1)NNc1ccccn1
[1]
  Potency: 2340 nM (active)
[2]
  Potency: 3720 nM (active)
[3]
  Potency: 3320 nM (active)
[4]
  Potency: inactive
[5]
  Potency: inactive
[6]
  Z-AUC: -0.821 (inactive)
[6]; [7]
  Z-AUC: -1.43
[6]; measured here: PEO4 Z-AUC
  Z-AUC: -1.79

## CCn1c(=O)c(-c2ccc(-c3cncc(C)n3)cc2Cl)cc2cnc(NCCC3CCN(C)CC3)nc21
[1]
  activity change, negative = inhibition: -29.5% [at 5.1 µM] (inactive)
[2]
  Potency: 1180 nM (active)
[3]
  Potency: 1320 nM (active)
[4]
  outcome: inactive [at 4.49 µM]
[6]
  Z-AUC: 1.53 (inactive)
[6]; [7]
  Z-AUC: 0.823
[6]; measured here: PEO4 Z-AUC
  Z-AUC: 1.06

## CC[C@@]1(O)C(=O)OCc2c1cc1n(c2=O)Cc2c-1nc1ccccc1c2CCNC(C)C
[1]
  Potency: 739 nM (active)
[2]
  Potency: 4.2 nM (active)
[3]
  Potency: 2.6 nM (active)
[4]
  activity, negative = inhibition: -16.5% [at 4.49 µM] (inactive)
[6]
  Potency: 17.4 nM (active)
[6]; [7]
  Z-AUC: -2.94
[6]; measured here: PEO4 Z-AUC
  Z-AUC: -1.65

Source: PubChem BioAssay (NCATS)
